# Screening data as filed in PubChem.
# Rows were chosen to be rich in hits. Some 7.3% of all compounds tested hit in one or more screens of this group.
# FMDV inh = antivirals against foot and mouth disease virus. Potency, µM (top dose mostly 57.9 µM), for the others: at the highest dose activity change, negative = inhibition, actives largely listed as inhibitors. 410,000 compounds, 1.2% hits. FMDV antiviral cell-based qHTS. AID 1159524; calls by dose curve; tested in HEK293T cells; further: read-out not given here; potency means the concentration at half of the fitted maximal effect; nearly all actives have a fitted effect of over 45% in size
# AmpC inh detg = blocks E. coli AmpC beta-lactamase in detergent assay | 370,000 compounds, 0.041% hits | AmpC hydrolysis of nitrocefin, absorbance 480 nm, 0.01% Triton | Potency, µM (top dose mostly 114 µM), for inactives: at the highest dose activity change, negative = inhibition, hits mostly inhibitors | P00811 | AID 485294;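 further: potency means the concentration at half of the fitted maximal effect; 0% = no-compound wells and -100% = no-enzyme wells; nearly all actives have a fitted effect of over 25% in size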
# Target sequence (P00811 whole entry, looked up): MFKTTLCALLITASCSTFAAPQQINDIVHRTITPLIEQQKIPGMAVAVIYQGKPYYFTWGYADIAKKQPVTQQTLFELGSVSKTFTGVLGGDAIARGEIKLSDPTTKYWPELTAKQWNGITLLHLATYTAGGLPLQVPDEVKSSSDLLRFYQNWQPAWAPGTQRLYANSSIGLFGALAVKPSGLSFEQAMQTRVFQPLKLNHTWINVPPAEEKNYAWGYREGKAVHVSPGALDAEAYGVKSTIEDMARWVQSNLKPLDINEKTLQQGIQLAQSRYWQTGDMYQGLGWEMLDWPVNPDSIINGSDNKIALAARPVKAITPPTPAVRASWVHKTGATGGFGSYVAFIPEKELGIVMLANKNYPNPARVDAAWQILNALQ
#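 20 mM phosphate pH 7.0 + 0.01% (detergent screen) or 0.0001% Triton X-100; 5.3 nM AmpC reagent; cpd preinc 15 min RT; nitrocefin (800 uM stock) to start; A480 q20 s × 4 min; Activity was normalised to no-enzyme and no-compound control wells.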
# HCV inhibitor = blocks hepatitis C virus. AID 651820. 340,000 compounds, 3.4% hits. Potency, µM (highest dose often 41.8 µM), for the others: at the highest dose activity change, negative = inhibition, usual class: inhibitors. Huh7.5.1 HCVcc-Cre infection, luciferase reporter, 44 h; further: potency means the concentration at half of the fitted maximal effect
#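 Cells seeded at 1,000/well and cultured 4 h, then compounds added followed by HCVcc-Cre virus (~0.5 moi). After 44 h further culture, luciferase substrate was added, plates held 15 min at room temperature, and luminescence read for 15 sec.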
# HCMV inh = blocks human cytomegalovirus replication; activity change, negative = inhibition, % at 57.5 µM; HFF cells, HCMV-luciferase reporter, 72 h; hits give low values; 410,000 compounds, 4.5% hits; in the data active means activity change below about -60%; inconclusive means no clear call, values can overlap the other calls; inactive means above about -39%
#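 HFF cells seeded 16 h at 37C, treated with compounds, infected with luciferase-reporter HCMV at MOI 1 PFU/cell; luciferase read at 72 h post infection, normalized to buffer-only and Salinomycin controls.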
# AmpC inh no detg = AmpC beta-lactamase inhibition without detergent; P00811; AmpC nitrocefin hydrolysis, absorbance 480 nm, 0.0001% Triton; Potency, µM (titrated, usually from 57.1 µM), inactives show at the top dose activity change, negative = inhibition, most hits filed as inhibitors; 330,000 compounds, 0.52% hits; AID 485341;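 further: potency means the concentration at half of the fitted maximal effect; plate controls were no compound for no effect and no enzyme for full effect; nearly all actives have a fitted effect of over 20% in size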
#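 AmpC (5.3 nM in the dispensed reagent) in 20 mM phosphate pH 7.0 with 0.01% (detergent screen) or 0.0001% Triton X-100 was preincubated with compounds for 15 min at room temperature. Nitrocefin was then added from an 800 uM solution, and hydrolysis was followed at 480 nm.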
# Numbers without * were called inactive; u = inconclusive; x = no result shown; ! = not active in a repeat; [ ] = dose if it differs, or a comment. Unless noted, the call rests on the fitted dose curve; in most records, active means well fitted curve in the direction sought with a large enough effect; inconclusive means small, poorly fitted or top-dose-only effect, or another doubt; inactive means no such curve, though single readings can be large; an effect the other way counts as inactive or inconclusive. Unless noted, on the % scale 0 is the no-effect control and ±100 the full control effect.
SMILES,FMDV inh,AmpC inh detg,HCV inhibitor,HCMV inh,AmpC inh no detg
CC(C)c1cccc(-c2nc3c(NCc4cccc(N(C)C)c4)nccc3[nH]2)c1,x,x,x,-0.3,x
Cn1c(=O)oc2cc(S(=O)(=O)N3CCC(C(=O)N4CCN(c5ccc(F)cc5)CC4)CC3)ccc21,-28.4%,-10.0%,14.1%,-61.2*,83.7%
CCCN1CCN(CCCNC(=O)c2ccc3c(c2)NC(=O)c2ccccc2S3)CC1,-21.4%,u,-0.4%,-22.6,8.6%
Cn1c(=O)c2c(nc(N/N=C/c3cccs3)n2Cc2ccccc2)n(C)c1=O,25.1µM*,-14.7%,u,u,-32.9%
CCCn1c(CCC(=O)Nc2ccc(OCC)cc2)nc2cccnc21,15.0%,3.3%,x,-9.0,x
CCN(CC(=O)Nc1ccccc1C(F)(F)F)C(=O)c1ccc(N2CCCC2=O)cc1,-6.0%,9.1%,11.7%,-28.3,33.3%
O=C(Cn1nc2ccccc2n1)N1CCOc2ccc(CN3CCc4sccc4C3)cc2C1,-3.2%,x,x,x,x
O=c1cc(O)c2sc(Nc3ccc(F)cc3)nc2[nH]1,-3.7%,-6.7%,34.2%,-92.4*,u
Cc1cccc(NC(=O)CSc2nc3ccc(NC(=O)c4ccco4)cc3s2)c1,25.1µM*,15.7%,x,u,x
COc1ccc(CN2CCC3(CC2)c2ccccc2[C@@H](NC(=O)c2ccccc2)[C@@H]3O)cc1O,3.7%,x,x,x,x
COc1ccc(S(=O)(=O)N2Cc3ccccc3-n3nncc3C2)cc1,0.0%,x,x,-16.9,x
O=C1[C@H]2CCCC[C@H]2C(=O)N1CCCCN1CCN(c2nsc3ccccc23)CC1,-27.6%,x,-27.7%,-61.4*,x
O=C(c1ccc2c(c1)OCO2)N1C[C@@H]2[C@H](c3ccccc31)[C@H](CO)N2CC1CCCC1,x,x,x,-26.5,x
Cc1nc(N)nc(N)c1/C=C/C(C)(C)c1ccc(Cl)cc1,u,-5.8%,u,-109.0*,31.5%
CN1CC(=O)N/C1=N\C(=O)Nc1ccc(O)cc1,-3.5%,3.1%,8.7%,x,-10.9%
O=C(Nc1ccc([N+](=O)[O-])cc1)c1ccc(Cn2cc([N+](=O)[O-])cn2)cc1,u,-5.6%,u,-67.6*,-24.0%
CCOc1ccc(CCNC(=O)c2nc(-c3cccc(F)c3)n3c2CCCCC3)cc1OCC,-16.9%,-2.1%,x,0.8,x
NS(=O)(=O)c1ccc(NC(=O)c2ccc(S(=O)(=O)N3CCCCCC3)cc2)cc1,-10.5%,x,-1.3%,-64.2*,-26.4%
COc1ccccc1C(=O)N1CCCC(c2nc(SCCN3CCOCC3)ncc2C)C1 (stereo unspecified),-2.4%,x,x,x,x
COc1ccc(CN2CCN(C(C)C(=O)N(C)Cc3cccc(F)c3)CC2)cc1OC (stereo unspecified),-29.2%,-3.8%,u,-101.6*,45.8%
CCOc1ccc(C(=O)c2ccccc2C(=O)O)cc1OCC,-11.6%,u,26.6%,-20.8,-13.1%
Cc1ccc(CC(=O)Nc2ncc([N+](=O)[O-])s2)cc1,62.1%,2.7%,-4.9%,36.6,-29.0%
Nc1nc(CN2CCN(c3ccccc3)CC2)nc(Nc2ccc(Cl)cc2)n1,31.6µM*,-1.5%,12.6µM*,-65.2*,21.5%
O=C(Nc1cccc(C(=O)N2CCN(c3ccccc3)CC2)c1)c1nsc2ccccc12,-6.4%,11.7%,x,48.3,x
CCCCn1cc(S(=O)(=O)c2ccc(CC)cc2)c(=O)c2cc(F)c(N3CCOCC3)cc21,12.4%,3.6%,x,-6.3,x
SMILES,FMDV inh,AmpC inh detg,HCV inhibitor,HCMV inh,AmpC inh no detg
CCOc1ccccc1C=NNC(=O)C(=O)NN=Cc1ccccc1OCC,0.0%,x,-17.6%,9.3,x
O=C(CCS(=O)(=O)c1cc2c(cc1Cl)NC(=O)CO2)NCCc1ccccc1,-11.1%,-4.0%,0.0%,-104.2*!,-28.2%
CCS(=O)(=O)Nc1ccc(C2=NN(C(=O)c3ccco3)C(c3ccc(C)cc3)C2)cc1 (stereo unspecified),u,3.9%,u,-2.7,-24.1%
CCCCCCCC(=O)N/N=C(\C)c1ccc(O)cc1O,-24.5%,6.7%,-23.6%,-69.9*,-22.7%
CC(C)c1ccc2c(c1)C1(NN=C(c3ccccc3)S1)C(=O)N2 (stereo unspecified),-20.2%,-3.1%,u,16.1,-34.9%
O=C(Nc1cccc(O)c1)c1cc(-c2ccccc2Cl)on1,11.2µM*,-12.5%,0.5%,-23.8,-31.0%
CN1/C(=C\C(=O)C[n+]2cccc(Br)c2)C(C)(C)c2ccccc21,u,-2.9%,-25.2%,-83.3*,-12.6%
COC(=O)c1ccc(CNC(=O)c2ccc(S(=O)(=O)N(C)c3ccccc3OC)cc2)cc1,-25.0%,-3.2%,8.91µM*,-13.5,-33.3%
CC1=C(C(=O)OCCNC(=O)c2ccccc2O)C(c2ccccc2[N+](=O)[O-])C(C(=O)OCC2CCCO2)=C(C)N1 (stereo unspecified),28.2µM*,-9.6%,u,u,15.8%
CCOC(=O)N1CCC(NC(=O)CSCc2nc(-c3ccc(OCC)cc3)oc2C)CC1,u,4.6%,u,u,162.7%
O=C(N1CCOCCOc2ccccc2OCCOCC1)C(F)(F)F,3.2%,u,20.8%,40.7,-1.8%
CN1CCN(c2sc(S(C)(=O)=O)nc2S(=O)(=O)c2ccc(Cl)cc2)CC1,-4.0%,-0.5%,5.6%,-80.0*,18.2%
CCCc1nc2ccccc2n1CCc1ccccc1,-6.0%,-10.5%,-15.9%[0.335 µM],-73.6*,-2.9%
CC1=CC(C)(C)Nc2ccc(Cc3ccc4c(c3)C(C)=CC(C)(C)N4)cc21,13.8%,12.6%,10µM*,-19.9,-28.6%
Cc1ccc(NC(=S)NCc2ccc3[nH]c4c(c3c2)CCCC4)cc1,-21.6%,u,-35.3%,u,u
CC(CS(=O)(=O)c1ccccc1[N+](=O)[O-])N1CCOCC1 (stereo unspecified),-17.9%,4.1%,32.0%,-80.8*,-16.3%
Cc1sc2ncnc(N3CCC(C(=O)Nc4ccc(Cl)c(Cl)c4)CC3)c2c1C,u,7.7%,u,0.0,-33.2%
Cc1ccc(C#CC[N+]2(CC#Cc3ccc(C)cc3)CCCCC2)cc1,u,-7.6%,u,-100.9*,48.0%
Cc1cc(N/N=C/c2cccc([N+](=O)[O-])c2)nc(-n2nc(C)cc2C)n1,-20.5%,3.7%,u,u,-0.1%
COc1cc(CN2CCC3(CCC(CNC(=O)c4cc(C)nn4C)O3)CC2)ccc1F (stereo unspecified),3.5%,x,x,x,x
COc1cccc(-c2nc(C(=O)NCCCN3CCOCC3)cc3c2[nH]c2ccccc23)c1,-28.3%,u,11.2µM*,-74.3*,320.6%
